CtBP-E1A blk – CtBP/E1A binding inhibition. AlphaScreen GST-E1A/His-CtBP binding, 1536-well; hits give low values. AID 651724. hit rate 0.49% among 340,000. activity change, % (no concentration beside the values); in the data active = activity change below about -65%; inconclusive = mostly about -30% to -63%
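In 5 uL wells, 23 nL compound meets equimolar GST-E1A and His-CtBP (5X stock 125 nM each) for 2 h, 37 °C. Beads (5X, 50 ug/mL) then 1 h, 37 °C, dark.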
TDP1 cell noCPT – qHTS for Inhibitors of human tyrosyl-DNA phosphodiesterase 1 (TDP1): qHTS in cells in absence of CPT | DT40 Tdp1-/- hTDP1 cells, no CPT, ATP luminescence, 48 h | Potency, µM (series often up to 46.2 µM), most hits filed as inhibitors | hit rate 15% among 420,000 | AID 686978, 2013; note: nearly all actives have a fitted effect of over 55% in size
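A cellular qHTS used chicken DT40 cells lacking endogenous Tdp1 but carrying stably transfected human TDP1. Compounds were applied without camptothecin, and cell growth kinetics were judged by ATP-dependent luminescence after ≥48 hr.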
TDP1 inh – TDP1 (human) enzyme inhibition. recombinant TDP1, AlphaScreen DNA substrate cleavage. hit rate 0.28% among 350,000. Potency, µM (titrated, usually from 130 µM), most hits filed as inhibitors. Q9NUW8. AID 485290; note: nearly all actives have a fitted effect of over 40% in size
Target sequence (Q9NUW8 whole entry, looked up): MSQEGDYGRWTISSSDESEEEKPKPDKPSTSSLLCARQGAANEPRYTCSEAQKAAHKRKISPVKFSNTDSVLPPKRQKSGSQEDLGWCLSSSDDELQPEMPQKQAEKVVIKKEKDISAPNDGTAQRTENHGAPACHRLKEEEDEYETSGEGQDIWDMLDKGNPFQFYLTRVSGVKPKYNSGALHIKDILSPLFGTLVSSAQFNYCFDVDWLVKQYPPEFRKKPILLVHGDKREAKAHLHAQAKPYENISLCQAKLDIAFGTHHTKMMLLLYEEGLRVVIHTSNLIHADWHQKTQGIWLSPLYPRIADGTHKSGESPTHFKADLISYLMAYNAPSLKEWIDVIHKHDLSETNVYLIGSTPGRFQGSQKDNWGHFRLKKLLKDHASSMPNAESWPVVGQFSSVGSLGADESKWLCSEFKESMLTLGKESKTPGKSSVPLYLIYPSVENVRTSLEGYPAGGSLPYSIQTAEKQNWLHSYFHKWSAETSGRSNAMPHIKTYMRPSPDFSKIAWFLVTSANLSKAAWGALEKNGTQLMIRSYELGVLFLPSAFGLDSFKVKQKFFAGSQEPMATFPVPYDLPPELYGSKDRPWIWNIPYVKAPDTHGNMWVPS
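AlphaScreen read-out: signal falls as enzyme removes the 3' tyrosine-FITC from a 5'-biotinylated DNA oligo (15 nM, 5 min, RT). Enzyme was E. coli-made recombinant Tdp1 at 1 nM, exposed to compound for 15 min beforehand; beads 10 ug/ml, 10 min.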
Six1-Eya2 inh – Six1/Eya2 interaction inhibition. hit rate 0.56% among 360,000. Q15475+O00167. activity change, % (no concentration beside the values). AlphaScreen GST-Six1/His-Eya2 binding, biochemical; hits give low values; in the data active = activity change below about -65%; inconclusive = mostly about -30% to -63%
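AlphaScreen with GST-Six1 and His-Eya2 (5X mix: 250 nM and 500 nM), glutathione donor and nickel acceptor beads; buffer 50 mM Tris pH 8.0, 300 mM NaCl, 1 mM TCEP; 1 h at 37 C in the dark.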
DT40 TDP1 CPT – growth inhibition of DT40 Tdp1-/-;hTDP1 cells with camptothecin (screen for TDP1 inhibitors); chicken DT40 Tdp1-/-;hTDP1 cells + 20 nM CPT, ATP luminescence, 48 h; Potency, µM (titrated, usually from 46.2 µM), actives largely listed as inhibitors; hit rate 12% among 420,000; note: nearly all actives have a fitted effect of over 55% in size
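Chicken DT40 Tdp1-/- cells complemented with human TDP1, 400 cells/well, exposed to compounds plus 20 nM camptothecin for at least 48 h at 37 C; viability read as ATP content by CellTiter-Glo luminescence.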
IL-1B inflam inh – blocks inflammasome-driven IL-1 beta release; hit rate 4.7% among 360,000; THP-1 LPS/ATP IL-1B secretion, AlphaLISA, 16 h; hits give low values; activity change, % at 57.5 µM; in the data active = activity change below about -50%; inconclusive = mostly about -30% to -49%
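Secreted IL-1B measured by AlphaLISA bead assay after 16 h compound exposure of THP-1 cells; compounds (final up to 57.5 uM) added 1 h before LPS (250 ng/mL) and ATP (1.25 mM) stimulation; lower signal means less secretion.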
Numbers stand for hits; . = inactive; ? = inconclusive; / = no result given. Sampled rows, rich in hits. Any-hit rate of the full collection: about 18%. Unless noted, calls come from the whole dose curve; as a rule, active = well fitted curve in the direction sought with a large enough effect; inconclusive = small, poorly fitted or top-dose-only effect, or another doubt; inactive = no such curve, though single readings can be large; an effect the other way counts as inactive or inconclusive.

SMILES | CtBP-E1A blk | TDP1 cell noCPT | TDP1 inh | Six1-Eya2 inh | DT40 TDP1 CPT | IL-1B inflam inh
CC(C)(Oc1ccc(Cl)cc1)C(=O)NCCN1C(=O)S/C(=C/c2cccnc2)C1=O | . | ? | . | . | ? | -91
CC(C)C[C@H]1CN=C(Nc2ccccc2)N1CCC1CCCC1 | . | 23µM | / | . | ? | .
COc1cccc(OC)c1OCCCCCCN1CCN(C)CC1 | / | . | / | . | . | .
Cc1cc(C)nc(/N=C(\N)Nc2ccc3c(c2)OCCO3)n1 | . | ? | . | . | 21µM | -78
OCCN(Cc1ccccc1)Cc1ncccc1O | . | . | / | . | . | .
Cc1cc(C)nc(NS(=O)(=O)c2ccc(NC(=O)c3ccc(S(=O)(=O)N4CC(C)OC(C)C4)cc3)cc2)n1 (stereo not drawn) | . | . | . | . | . | .
CCCc1cc(C(=O)Nc2c(C)nn(Cc3ccc(Cl)c(Cl)c3)c2C)no1 | / | 26µM | . | / | 13µM | /
Cc1cc(CNC(=O)c2ccc(C)c([N+](=O)[O-])c2)c2ccccc2n1 | . | 9.2µM | . | . | 13µM | .
Cc1ccc2[nH]c3c(c2c1)CN(C(=O)CN1CCN(C(=O)c2ccco2)CC1)CC3 | / | / | . | / | / | /
CCCCn1c(N)c(N(CCC(C)C)C(=O)c2cccc(-n3cnnn3)c2)c(=O)[nH]c1=O | . | . | / | . | . | .
CC(C)C[C@@H](CN1CCCC1CN1C(=S)NC[C@@H]1Cc1ccc(O)cc1)N1C[C@H](Cc2ccccc2)N(CC2CCCCC2)C1=S (stereo partly drawn) | . | ? | / | . | ? | .
C=CCNc1nc(-c2sc(NC(=O)C(C)(C)C)nc2C)c(-n2cc(-c3ccccc3)nn2)s1 | . | 14.6µM | / | . | 20.6µM | .
Oc1ccccc1-c1nc(/C=C/c2ccccc2)nn1-c1ccccc1 | . | ? | . | . | . | ?
O=C(OCC(=O)N1N=C(c2ccc(Cl)cc2)CC1c1ccco1)c1ccco1 (stereo not drawn) | . | ? | . | . | . | .
COc1ccc(Cc2c(-c3ccc(C)cc3)nc3c4ccccc4ccn23)c(C)c1 | . | ? | / | . | ? | .
CCOC(=O)C1CCN(C(=O)c2ccccc2NC(=O)c2nsc3ccccc23)CC1 | / | ? | . | / | ? | /
COc1ccc(-c2csc(NC(=O)COc3ccc(N(C)S(=O)(=O)c4ccc(C)cc4)cc3)n2)cc1 | . | 6.5µM | . | . | 5.2µM | .
CCCCN(C(=O)c1ccc(-c2ccc(Cl)cc2)o1)c1c(N)n(CC(C)C)c(=O)[nH]c1=O | . | ? | . | . | ? | .
Cc1cc(C)n2nc(SCc3c(F)cccc3Cl)nc2n1 | / | 26µM | / | . | ? | .
COCC(=O)NC1CC2CCC(C1)N2C(=S)Nc1ccccc1C(=O)OC (stereo not drawn) | . | . | . | . | . | .
CCC(Sc1nc2c(sc3ccccc32)c(=O)n1CCCC(=O)NC1CCCC1)C(=O)Nc1cccc(OC)c1 (stereo not drawn) | / | ? | . | / | . | /
O=C(/C=C/c1ccccc1)N1CCN(S(=O)(=O)c2ccc(F)cc2)CC1 | . | . | . | . | . | .
CCN1CCCC1CN(Cc1cc2ccc(C)cc2[nH]c1=O)C(=S)Nc1ccc(OC)cc1 (stereo not drawn) | . | 5.17µM | . | . | ? | -106.5
CC(C)c1ccc(OCc2nnc(SCC(=O)N3CCCCC3)o2)cc1 | . | . | / | . | . | .
O=C(Cn1[nH]c(=O)c2ccccc2c1=O)Nc1ccc2c(c1)CCC2 | . | . | . | . | . | .
SMILES | CtBP-E1A blk | TDP1 cell noCPT | TDP1 inh | Six1-Eya2 inh | DT40 TDP1 CPT | IL-1B inflam inh
CC(=O)Nc1nc2ccc(Br)cc2s1 | . | ? | . | . | 13µM | .
Cc1ccc(CNc2ccc(N3CCN(C)CC3=O)cc2)cc1 | / | / | . | / | / | /
CN1c2ccccc2C(C)(C)[C@]12C=Cc1cc(O)ccc1O2 | . | 7.3µM | . | . | 2.6µM | .
Cc1ccccc1C(=O)NC(=S)Nc1ccccc1C(=O)O | . | . | . | . | . | .
COc1ccc(OCCCC(=O)Nc2nncs2)cc1 | . | . | . | . | . | .
Cc1ccc(N(C(=O)c2ccc(S(=O)(=O)N3CCOCC3)cc2)C2C=CS(=O)(=O)C2)cc1C (stereo not drawn) | . | . | . | . | . | .
CC1CC(Nc2ccccc2)c2ccccc2N1C(=O)c1ccco1 (stereo not drawn) | . | 15µM | / | . | 23µM | .

High-throughput results (PubChem)
